PubChem BioAssay AID1851 (National Center for Advancing Translational Sciences (NCATS), 2009)
The campaign covered roughly 16,000 compounds. About 2,600 (16%) were called active. Not shown: some 20% with an inconclusive outcome. The list is a sample of the results. Unmarked numbers belong to inactive results. Calls follow the shape of the dose curve; as a rule, active = well fitted curve in the direction sought with a large enough effect; inconclusive = small, poorly fitted or top-dose-only effect, or effect the other way; inactive = no such curve, though single readings can be large or run the other way.

Molecular target: Cytochrome P450 2D6 (Homo sapiens) (UniProt P10635)
Test: Cytochrome panel assay with activity outcomes
Details: recombinant CYP, pro-luciferin dealkylation, luminescence, p450-cyp2d6; series mostly up to 57.1 µM; activity, negative = inhibition: at the top concentration
% is scaled to controls: 0 for no effect and ±100 for the full control effect.

Sequence of Cytochrome P450 2D6 (Homo sapiens) (P10635 whole entry, looked up): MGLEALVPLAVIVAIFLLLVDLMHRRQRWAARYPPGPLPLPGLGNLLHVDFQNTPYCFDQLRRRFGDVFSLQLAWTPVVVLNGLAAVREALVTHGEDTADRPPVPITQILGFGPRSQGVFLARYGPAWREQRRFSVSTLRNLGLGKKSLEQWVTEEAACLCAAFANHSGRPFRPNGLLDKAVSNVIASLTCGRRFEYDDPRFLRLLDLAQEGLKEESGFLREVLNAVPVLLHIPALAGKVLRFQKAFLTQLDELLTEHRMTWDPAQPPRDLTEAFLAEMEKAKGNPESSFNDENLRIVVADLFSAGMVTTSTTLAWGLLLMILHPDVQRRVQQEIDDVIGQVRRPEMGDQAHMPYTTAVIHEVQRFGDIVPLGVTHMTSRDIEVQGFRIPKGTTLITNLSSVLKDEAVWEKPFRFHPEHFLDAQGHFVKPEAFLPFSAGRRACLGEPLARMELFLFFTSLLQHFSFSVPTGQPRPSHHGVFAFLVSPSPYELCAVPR

Question: For Nc1ncnc2c1nc(Sc1ccc(Cl)cc1)n2[C@@H]1O[C@H]2COP(=O)(O)O[C@@H]2[C@H]1O, which “activity, negative = inhibition” value is on record?
Answer: -5.59%

Question: With COC(=O)[C@@]1(Cc2ccccc2)[C@H]2c3cc(C(=O)N4CCCC4)n(Cc4ccc(S(C)(=O)=O)cc4)c3C[C@H]2CN1C(=O)c1ccccc1 as the compound, how does the “activity, negative = inhibition” value read?
Answer: -14.3%

Question: Which “activity, negative = inhibition” value does the source give for CC(NC(=O)C1(C)CC1(Br)Br)C(C)(C)C (stereo not given) here?
Answer: 4.92%

Question: Which AC50 does the source give for COc1ccc2[nH]cc(CCNc3ccnc(-c4cccnc4)n3)c2c1 here?
Answer: 1.26 µM (active)

Question: With CCOC(=O)c1cc2c(=O)n3ccccc3nc2n(CCOC)c1=NC(=O)C(C)(C)C as the compound, how does the “activity, negative = inhibition” value read?
Answer: 23.5%

Question: How did the AC50 turn out when Cn1cccc1C(=O)N1CCC2(CCCN(Cc3ccccc3)C2)CC1 was run?
Answer: 10 µM (active)

Question: Which “activity, negative = inhibition” value does the source give for Cn1cc(-c2nc3cnc(Oc4ccccc4)nc3n(CCC#N)c2=O)c2ccccc21 here?
Answer: 2.05%

Question: How did the AC50 turn out when CCCOC(=O)c1c(-c2ccccc2)nc(CC)c(C(=O)SCC)c1CCC was run?
Answer: inactive

Question: For CCCc1ccc(C2C3=C(CC(C)(C)CC3=O)NC3=C2C(=O)c2ccccc23)cc1 (stereo not given), which “activity, negative = inhibition” value is on record?
Answer: 3.78%

Question: Which “activity, negative = inhibition” value does the source give for COC(=O)/C=C\CCc1coc(/C=C\CNC(=O)OC)n1 here?
Answer: 8.58% [at 11.4 µM]

Question: For COc1ncc2nc(-c3ccc(F)cc3)c(=O)n(Cc3ccc(F)cc3)c2n1, which “activity, negative = inhibition” value is on record?
Answer: 1.19%

Question: C[C@@]1(C(NC(=O)c2ccc(-c3ccccc3)cc2)c2ccc(Cl)cc2)C[C@H]1C1CCCCC1 (stereo not given in full) was tested. Which “activity, negative = inhibition” value did it give?
Answer: 3.15%

Question: With C=CCNCCOCCOc1ccc(C)cc1[N+](=O)[O-] as the compound, how does the AC50 read?
Answer: 3.16 µM (active)

Question: How did the “activity, negative = inhibition” value turn out when CC(C)(C)[Si](C)(C)c1c2c(nc3ccc(OCc4ccccc4)cc13)-c1cccc(=O)n1C2 was run?
Answer: -2.79%

Question: Which “activity, negative = inhibition” value does the source give for Clc1ccccc1-c1nc(N/N=C/c2cccnc2)c2ccccc2n1 here?
Answer: -26.2%

Question: N/C(=N\OC(=O)Cc1ccc(-c2ccccc2)cc1)c1cccc([N+](=O)[O-])c1 was tested. Which “activity, negative = inhibition” value did it give?
Answer: -0.456%

Question: For COc1cc2cc3c(N)c(C(=O)Nc4sc(C)c(C)c4C#N)sc3nc2cc1OC, which “activity, negative = inhibition” value is on record?
Answer: -0.0904%

Question: For O=C(NCc1ccco1)c1cc(C(=O)C2CCCCC2)c[nH]1, which “activity, negative = inhibition” value is on record?
Answer: -6.41%

Question: How did the “activity, negative = inhibition” value turn out when CCCOc1ccc(-c2nc(N)n[nH]2)cc1 was run?
Answer: -9.35%

Question: How did the “activity, negative = inhibition” value turn out when CC(C)N1CCN(c2ccc(OC[C@@H]3CO[C@@](Cn4cncn4)(c4ccc(Cl)cc4Cl)O3)cc2)CC1 was run?
Answer: -9.52% [at 25.6 µM]

Question: Which “activity, negative = inhibition” value does the source give for Nc1ccc(N2C(=O)c3ccccc3C2=O)c(Cl)c1 here?
Answer: -4.95%

Question: Which “activity, negative = inhibition” value does the source give for O=C(NCCCN1CCCC1=O)Nc1ccc(F)c(Cl)c1 here?
Answer: 0.447%

Question: How did the “activity, negative = inhibition” value turn out when Cc1c(C(=O)Nc2cccc(C(F)(F)F)c2)oc2ccc(S(=O)(=O)N3CCOCC3)cc12 was run?
Answer: -8.55%

Question: For Cc1noc(C)c1C(=O)N1CCC2(CCCN(C(=O)Nc3cccc(F)c3)C2)CC1, which “activity, negative = inhibition” value is on record?
Answer: -6.3%

Question: COC(Cn1c(C)c(C(C)=O)c(C(C)=O)c1C)OC was tested. Which “activity, negative = inhibition” value did it give?
Answer: 17.2%

Question: How did the “activity, negative = inhibition” value turn out when Cn1c(C(=O)N2COCC2(C)C)cc2c(=O)n3ccccc3nc21 was run?
Answer: 9.88%

Question: For CC(C)[C@H](CO)Nc1nc(Nc2cc(N)cc(Cl)c2)c2ncn(C(C)C)c2n1, which “activity, negative = inhibition” value is on record?
Answer: -14.6%

Question: Which “activity, negative = inhibition” value does the source give for Cn1c(=O)c(-c2ccc(F)cc2)nc2cnc(N3CCOCC3)nc21 here?
Answer: 4.78%

Question: How did the “activity, negative = inhibition” value turn out when CCc1cc(C(=O)OC)c(NC(=O)CCCC(=O)O)s1 was run?
Answer: -21.8%

Question: Which “activity, negative = inhibition” value does the source give for COc1ccc(NC(=O)C23CC4CC(C2)CC(n2cnc(Br)n2)(C4)C3)c(C)c1 here?
Answer: 24.7%

Question: Which “activity, negative = inhibition” value does the source give for Cn1c(=O)c(-c2ccccc2)nc2cnc(Oc3ccccc3)nc21 here?
Answer: -7.05%

Question: With COc1ncc2nc(-c3cc(F)cc(F)c3)c(=O)n(C3CC3)c2n1 as the compound, how does the “activity, negative = inhibition” value read?
Answer: -14.2%

Question: How did the activity, negative = inhibition turn out when CCCC[C@H]1C(=O)N(c2ccccc2)N(c2ccc(O)cc2)C1=O was run?
Answer: -4.48% [at 25.6 µM]

Question: Which AC50 does the source give for CO/N=C(\C)CCN1CCCc2nc(C)c(C)cc21 here?
Answer: 3.98 µM (active)

Question: How did the “activity, negative = inhibition” value turn out when O=C(Nc1ccc(-c2cc3ccccc3oc2=O)c(Cl)c1)c1cccnc1 was run?
Answer: 7.04%

Question: With Cn1cc(C(=O)OCC2CCN(CCNS(C)(=O)=O)CC2)c2ccccc21 as the compound, how does the “activity, negative = inhibition” value read?
Answer: -4.93%

Question: CC(C)(N=NC(C)(C)C1=NCCN1)C1=NCCN1 was tested. Which “activity, negative = inhibition” value did it give?
Answer: 6.75% [at 11.4 µM]

Question: Which AC50 does the source give for Clc1ccc(Cc2nc(-c3cccnc3)no2)cc1 here?
Answer: 1.78 µM (active)

Question: How did the AC50 turn out when COC(=O)/C=C/CSC1=N/C(=C/c2ccc(-n3cncn3)cc2)C(=O)N1 was run?
Answer: 14.1 µM (active)

Question: How did the “activity, negative = inhibition” value turn out when Cc1cc(C)n(C(=O)c2cc3ccccc3c(=O)o2)n1 was run?
Answer: 4.28%

Question: CN(Cc1ccco1)c1ncnc2ccc(-c3ccc4c(c3)OCO4)cc12 was tested. Which AC50 did it give?
Answer: 1.58 µM (active)

Question: Which AC50 does the source give for O=S(=O)(c1ccccc1)N1CCC2(CCCN(c3ncccn3)C2)CC1 here?
Answer: 12.6 µM (active)

Question: How did the AC50 turn out when CNc1ncnc2ccc(-c3cccc(OC)c3)cc12 was run?
Answer: 15.8 µM (active)

Question: Which AC50 does the source give for CCOC(=O)c1c(C(C)(C)C)oc2ccc(O)cc12 here?
Answer: 14.1 µM (active)

Question: Which “activity, negative = inhibition” value does the source give for O=c1c(-c2ccccc2)nc2cnc(N3CCOCC3)nc2n1CCc1ccccc1 here?
Answer: -5%

Question: How did the “activity, negative = inhibition” value turn out when CCOC(=O)c1cc2c(=O)n3ccccc3nc2n(CCCOC)c1=NC(=O)C(C)(C)C was run?
Answer: -7.61%

Question: Cc1cccc(CNc2ncncc2-c2ccc(C(=O)N(C)C)cc2)c1 was tested. Which “activity, negative = inhibition” value did it give?
Answer: -9.23%

Question: For NNC(=O)Cc1cccnc1, which activity, negative = inhibition is on record?
Answer: 8.36% [at 11.4 µM]

Question: With CCCNC(=O)OC[C@H]1O[C@@H](CCO/N=C\[C@@H](NS(=O)(=O)c2ccc(C)cc2)[C@H](C)/C=C\CC(=O)OC)C=C[C@@H]1Oc1ccc(OC)cc1 as the compound, how does the activity, negative = inhibition read?
Answer: -7.16% [at 11.4 µM]

Question: With CSCC[C@@H]1NC(=O)C/C=C\[C@@H](C)COC(=O)[C@@H](C)COC1=O as the compound, how does the “activity, negative = inhibition” value read?
Answer: 16.4% [at 11.4 µM]
